In all, about 5,500 compounds went through this assay and about 2,000 (36%) were called active. Not shown: some 18% with an inconclusive outcome. Rule as the data show it: active = normalized growth mostly below about 0.91 (no sharp cut-off); inconclusive = no clear call, values can overlap the other calls; inactive = mostly above about 0.92. This is one part of the list.
Assay: chemical genetic growth profiling, strain panel (AID 1159580);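 also: tested at 20 µM; growth read once vehicle control cultures reached saturation at 30 °C; 1 = growth at the plate median or of vehicle wells; lower values mean less growth of the strain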
Details: growth OD

Measured: normalized growth

CC(=O)OC1CC(OC(C)=O)C2(C)C(CC(OC(C)=O)C3(C)C4=CC(=O)OC(=O)C4(C)CCC32)C1(C)C (stereo unspecified)
inactive: S. cerevisiae deletion strains, locus YBR021W, strain FUR4, active compounds read low 1.01 | S. cerevisiae deletion strains, locus YBR229C, strain ROT2, active compounds read low 1 | S. cerevisiae deletion strains, locus YCL029C, strain bik1, active compounds read low 1 | S. cerevisiae deletion strains, locus YDL035C, strain GPR1, active compounds read low 1.01 | S. cerevisiae deletion strains, locus YDL074C, strain BRE1, active compounds read low 1.02 | S. cerevisiae deletion strains, locus YDL101C, strain DUN1, active compounds read low 1.02 | S. cerevisiae deletion strains, locus YDL134C, strain PPH21, active compounds read low 1.02 | S. cerevisiae deletion strains, locus YDL185W, strain tfp1, active compounds read low 1.01 | S. cerevisiae deletion strains, locus YDL192W, strain arf1, active compounds read low 0.982 | S. cerevisiae deletion strains, locus YDR101C, strain arx1, active compounds read low 0.996 | S. cerevisiae deletion strains, locus YDR150W, strain NUM1, active compounds read low 1.01 | S. cerevisiae deletion strains, locus YDR162C, strain NBP2, active compounds read low 1.01 | S. cerevisiae deletion strains, locus YDR318W, strain mcm21, active compounds read low 0.99 | S. cerevisiae deletion strains, locus YDR388W, active compounds read low 1.01 | S. cerevisiae deletion strains, locus YDR502C, strain sam2, active compounds read low 1.02 | S. cerevisiae deletion strains, locus YER110C, active compounds read low 1 | S. cerevisiae deletion strains, locus YER155C, strain BEM2, active compounds read low 0.993 | S. cerevisiae deletion strains, locus YER167W, strain BCK2, active compounds read low 0.995 | S. cerevisiae deletion strains, locus YGL078C, strain dbp3, active compounds read low 1.03 | S. cerevisiae deletion strains, locus YGL086W, strain mad1, active compounds read low 0.998 | S. cerevisiae deletion strains, locus YGL248W, strain PDE1, active compounds read low 1.03 | S. cerevisiae deletion strains, locus YGR078C, strain PAC10, active compounds read low 1.04 | S. cerevisiae deletion strains, locus YGR135W, strain pre9, active compounds read low 1.06 | S. cerevisiae deletion strains, locus YGR252W, strain gcn5, active compounds read low 1.03 | S. cerevisiae deletion strains, locus YHR030C, strain SLT2, active compounds read low 0.999 | S. cerevisiae deletion strains, locus YHR079C, strain IRE1 (second series), active compounds read low 1 | S. cerevisiae deletion strains, locus YHR094C, strain hxt1, active compounds read low 1.01 | S. cerevisiae deletion strains, locus YHR129C, strain ARP1, active compounds read low 1.01 | S. cerevisiae deletion strains, locus YHR200W, strain rpn10, active compounds read low 1.01 | S. cerevisiae deletion strains, locus YIL066C, strain RNR3, active compounds read low 0.99 | S. cerevisiae deletion strains, locus YIL073C, strain SPO22, active compounds read low 1.04 | S. cerevisiae deletion strains, locus YIL125W, strain kgd1, active compounds read low 0.993 | S. cerevisiae deletion strains, locus YIR030C, strain dcg1, active compounds read low 0.999 | S. cerevisiae deletion strains, locus YJL095W, strain BCK1, active compounds read low 1.04 | S. cerevisiae deletion strains, locus YJL134W, strain LCB3, active compounds read low 0.997 | S. cerevisiae deletion strains, locus YJL168C, strain set2, active compounds read low 1 | S. cerevisiae deletion strains, locus YJL187C, strain SWE1 (second series), active compounds read low 1.04 | S. cerevisiae deletion strains, locus YJR043C, strain POL32, active compounds read low 0.99 | S. cerevisiae deletion strains, locus YJR075W, strain HOC1, active compounds read low 1.01 | S. cerevisiae deletion strains, locus YKL009W, strain mrt4, active compounds read low 0.992 | S. cerevisiae deletion strains, locus YKL068W, active compounds read low 1.01 | S. cerevisiae deletion strains, locus YKL085W, strain MDH1 (second series), active compounds read low 0.987 | S. cerevisiae deletion strains, locus YKL085W, strain MDH1, active compounds read low 0.987 | S. cerevisiae deletion strains, locus YKL190W, strain CNB1, active compounds read low 1.01 | S. cerevisiae deletion strains, locus YKR001C, strain vps1, active compounds read low 0.987 | S. cerevisiae deletion strains, locus YLR039C, strain RIC1, active compounds read low 1.02 | S. cerevisiae deletion strains, locus YLR058C, strain SHM2, active compounds read low 1.02 | S. cerevisiae deletion strains, locus YLR102C, strain apc9, active compounds read low 1.01 | S. cerevisiae deletion strains, locus YLR262C, strain YPT6, active compounds read low 0.985 | S. cerevisiae deletion strains, locus YLR268W, strain sec22, active compounds read low 0.981 | S. cerevisiae deletion strains, locus YLR330W, strain CHS5, active compounds read low 1 | S. cerevisiae deletion strains, locus YLR371W, strain rom2, active compounds read low 0.987 | S. cerevisiae deletion strains, locus YLR418C, strain cdc73, active compounds read low 1.03 | S. cerevisiae deletion strains, locus YML016C, strain PPZ1, active compounds read low 1.01 | S. cerevisiae deletion strains, locus YML032C, strain rad52, active compounds read low 1 | S. cerevisiae deletion strains, locus YML124C, strain tub3, active compounds read low 0.998 | S. cerevisiae deletion strains, locus YMR078C, strain ctf18, active compounds read low 1 | S. cerevisiae deletion strains, locus YMR223W, strain ubp8, active compounds read low 1 | S. cerevisiae deletion strains, locus YMR307W, strain GAS1, active compounds read low 0.916 | S. cerevisiae deletion strains, locus YNL067W, strain RPL9B, active compounds read low 1.05 | S. cerevisiae deletion strains, locus YNL233W, strain BNI4, active compounds read low 1.02 | S. cerevisiae deletion strains, locus YNL250W, strain rad50, active compounds read low 1.02 | S. cerevisiae deletion strains, locus YNL271C, strain bni1, active compounds read low 1.01 | S. cerevisiae deletion strains, locus YNL298W, strain CLA4, active compounds read low 1.01 | S. cerevisiae deletion strains, locus YNL307C, strain MCK1, active compounds read low 1.02 | S. cerevisiae deletion strains, locus YNR052C, strain pop2, active compounds read low 1.03 | S. cerevisiae deletion strains, locus YOL006C, strain TOP1, active compounds read low 0.98 | S. cerevisiae deletion strains, locus YOL012C, strain htz1 0.765 | S. cerevisiae deletion strains, locus YOL147C, strain pex11, active compounds read low 1 | S. cerevisiae deletion strains, locus YOR061W, strain CKA2, active compounds read low 0.994 | S. cerevisiae deletion strains, locus YOR069W, strain VPS5, active compounds read low 1.01 | S. cerevisiae deletion strains, locus YOR136W, strain idh2, active compounds read low 1.01 | S. cerevisiae deletion strains, locus YOR144C, strain elg1, active compounds read low 0.996 | S. cerevisiae deletion strains, locus YOR184W, strain ser1, active compounds read low 0.978 | S. cerevisiae deletion strains, locus YOR316C, strain cot1, active compounds read low 1.01 | S. cerevisiae deletion strains, locus YPR119W, strain clb2, active compounds read low 1.01 | S. cerevisiae deletion strains, locus YPR141C, strain kar3, active compounds read low 1.01 | S. cerevisiae deletion strains, locus YPR163C, strain tif3, active compounds read low 1.02 | S. cerevisiae deletion strains, locus YPR167C, strain met16, active compounds read low 1.01 | S. cerevisiae deletion strains, strain wtn01, active compounds read low 0.975 | S. cerevisiae strains, strain wild type, active compounds read low 1
